According to PubChem BioAssay (Tox21):
Records with an inconclusive call do not appear. The source made the active and inactive calls. Unless noted, calls come from the whole dose curve; as a rule, active = well fitted curve in the direction sought with a large enough effect in the repeat runs; inconclusive = weak or mixed curves; inactive = no such curve, though single readings can be large; an effect the other way counts as inactive or inconclusive.

What was measured:
[1] = qHTS assay to identify small molecule agonists of the progesterone receptor (PR) signaling pathway - cell viability counter screen (AID 1346799; calls by dose curve; note: nearly all actives have a fitted effect of over 45% in size; note: potency is the fitted concentration of half-maximal effect)
Procedure, shortened: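 Cytotoxicity measured by CellTiter-Glo luminescence (30 min, RT) in the same wells as the PR beta-lactamase agonist read. Those HEK293T cells had 16 h compound treatment at 37 C in 2% charcoal-stripped FBS medium.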

[2] = qHTS assay to identify small molecule agonists of the TGF-beta/Smad signaling pathway - cell viability counter screen (AID 1346829); note: nearly all actives have a fitted effect of over 45% in size; note: potency is the fitted concentration of half-maximal effect
Procedure, shortened: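 Here the cytotoxicity of library compounds is measured in SBE-bla HEK 293T cells treated for 5 hr, using CellTiter-Glo added to wells already read for the beta-lactamase reporter.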

[3] = qHTS assay to identify small molecule agonists of the TGF-beta/Smad signaling pathway (AID 1346859; active = well fitted activation curve with a large enough effect in the signal ratio in the repeat runs, not every such curve was filed as active; the % refers to the signal ratio; note: series mostly up to about 77 µM; % is set by controls: 0 for no effect and ±100 for the full control effect)
Procedure, shortened: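 Fluorescence (ex 405 nm; em 460 and 530 nm) was read 2 h after LiveBLAzer FRET substrate at RT. The preceding compound treatment of overnight-plated SBE-bla HEK293T cells lasted 5 h at 37 C.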

[4] = molecular target: Thyrotropin-releasing hormone receptor (Homo sapiens) (UniProt P34981); test: qHTS assay to identify small molecule antagonists of the thyrotropin-releasing hormone receptor (TRHR) signaling pathway (AID 1346877; active = well fitted inhibition curve with a large enough effect in the repeat runs, not every such curve was filed as active; note: series mostly up to about 51 µM; % is set by controls: 0 for no effect and ±100 for the full control effect)
Chain of Thyrotropin-releasing hormone receptor (Homo sapiens) (P34981 whole entry, looked up): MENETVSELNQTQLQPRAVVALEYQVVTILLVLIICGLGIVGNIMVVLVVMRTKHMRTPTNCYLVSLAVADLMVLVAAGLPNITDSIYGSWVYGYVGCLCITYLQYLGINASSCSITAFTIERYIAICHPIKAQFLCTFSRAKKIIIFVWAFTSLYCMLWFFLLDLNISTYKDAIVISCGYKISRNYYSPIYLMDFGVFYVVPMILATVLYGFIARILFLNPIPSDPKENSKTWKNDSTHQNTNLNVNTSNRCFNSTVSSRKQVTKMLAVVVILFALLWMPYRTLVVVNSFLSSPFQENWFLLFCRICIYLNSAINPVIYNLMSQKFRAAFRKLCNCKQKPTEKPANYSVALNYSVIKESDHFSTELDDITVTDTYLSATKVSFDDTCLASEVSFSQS
Procedure, shortened: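 Screening used HEK293 cells engineered with TRHR, with a brief 5 min room-temperature compound exposure preceding addition of TRH to 1 nM. The read-out was kinetic calcium-dye fluorescence, concentration-response from 15 doses in triplicate.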

[5] = molecular target: Thyrotropin-releasing hormone receptor (Homo sapiens) (UniProt P34981); test: qHTS assay to identify small molecule agonists of the thyrotropin-releasing hormone receptor (TRHR) signaling pathway (AID 1346891; calls by dose curve; note: series mostly up to about 58 µM; % is set by controls: 0 for no effect and ±100 for the full control effect)
Procedure, shortened: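 Agonist-mode intracellular calcium readout: kinetic fluorescence over 3 min at 1 s intervals after compound addition to TRHR-HEK293 cells (18 h seeded, 2 h dye-loaded at 37 C). Fifteen concentrations, triplicates.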

[6] = Human pregnane X receptor (PXR) small molecule agonists, qHTS cell viability counter screen (AID 1346977); note: nearly all actives have a fitted effect of over 50% in size; note: potency is the fitted concentration of half-maximal effect
Procedure, shortened: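 Same-well viability read: CellTiter-Fluor added after 23 hr compound exposure, fluorescence measured 1 hr later. Cells were PXR-Luc HepG2 seeded at 2,000/well in 5% charcoal-stripped FBS medium, rested 5 hr before dosing at 37 C.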

[7] = Caspase-3/7 induction in HepG2 cells by small molecules, qHTS assay (AID 1346978); note: nearly all actives have a fitted effect of over 15% in size; note: potency is the fitted concentration of half-maximal effect
Procedure, shortened: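 Wild-type HepG2 cells, 2,000/well, settled 5 hr at 37 C and 5% CO2, then compound-treated for 17 hr; caspase-3/7 activity read by luminescent Caspase-Glo 3/7 after 30 min at room temperature.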

[8] = Caspase-3/7 induction in CHO-K1 cells by small molecules, qHTS cell viability counter screen (AID 1346979); note: nearly all actives have a fitted effect of over 35% in size; note: potency is the fitted concentration of half-maximal effect
Procedure, shortened: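 Cytotoxicity counter screen: CellTiter-Fluor added to compound-treated wild-type CHO-K1 cells at 16 h (37C, 5% CO2), fluorescence measured 1 h later; same wells as caspase-3/7 measurement.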

[9] = Caspase-3/7 induction in CHO-K1 cells by small molecules, qHTS assay (AID 1346980); note: nearly all actives have a fitted effect of over 15% in size; note: potency is the fitted concentration of half-maximal effect
Procedure, shortened: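 Wild-type CHO-K1 cells exposed to compounds for 17hr at 37 C, 5% CO2. Caspase-3/7 activity then measured by Caspase-Glo 3/7 luminescence after 30min at room temperature.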

[10] = Caspase-3/7 induction in HepG2 cells by small molecules, qHTS cell viability counter screen (AID 1346981); note: nearly all actives have a fitted effect of over 30% in size; note: potency is the fitted concentration of half-maximal effect
Procedure, shortened: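 Multiplexed with the caspase-3/7 assay: HepG2 cells, 16 hr compound treatment, CellTiter-Fluor viability detection by fluorescence.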

[11] = molecular target: Nuclear receptor subfamily 1 group I member 2 (Homo sapiens) (UniProt O75469); test: Human pregnane X receptor (PXR) small molecule agonists, qHTS assay (AID 1346982); note: nearly all actives have a fitted effect of over 35% in size; note: potency is the fitted concentration of half-maximal effect; for activation: % is set by controls: 0 for no effect and ±100 for the full control effect
Chain of Nuclear receptor subfamily 1 group I member 2 (Homo sapiens) (O75469 whole entry, looked up): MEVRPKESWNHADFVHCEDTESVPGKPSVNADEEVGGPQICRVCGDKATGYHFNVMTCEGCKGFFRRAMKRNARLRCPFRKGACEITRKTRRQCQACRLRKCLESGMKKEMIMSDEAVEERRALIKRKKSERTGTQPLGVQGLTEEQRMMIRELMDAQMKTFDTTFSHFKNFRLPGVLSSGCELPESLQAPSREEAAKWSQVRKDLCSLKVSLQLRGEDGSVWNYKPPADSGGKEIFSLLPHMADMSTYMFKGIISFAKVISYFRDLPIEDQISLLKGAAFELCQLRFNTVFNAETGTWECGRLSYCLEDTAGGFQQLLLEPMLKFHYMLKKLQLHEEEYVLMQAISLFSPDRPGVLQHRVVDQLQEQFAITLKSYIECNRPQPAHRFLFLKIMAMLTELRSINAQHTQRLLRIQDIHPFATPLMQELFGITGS
Procedure, shortened: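 We seeded PXR-Luc HepG2 cells in assay medium containing 5% charcoal-stripped FBS, added compounds 5 hr later, incubated 24 hr, and read luminescence with ONE-Glo reagent.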

[12] = molecular target: Cytochrome P450 2D6 (Homo sapiens) (UniProt P10635); test: Cytochrome P450 Family 2 Subfamily D Member 6 (CYP2D6) small molecule antagonists: luciferase reporter qHTS assay (AID 1671196); note: nearly all actives have a fitted effect of over 50% in size; note: potency is the fitted concentration of half-maximal effect
Chain of Cytochrome P450 2D6 (Homo sapiens) (P10635 whole entry, looked up): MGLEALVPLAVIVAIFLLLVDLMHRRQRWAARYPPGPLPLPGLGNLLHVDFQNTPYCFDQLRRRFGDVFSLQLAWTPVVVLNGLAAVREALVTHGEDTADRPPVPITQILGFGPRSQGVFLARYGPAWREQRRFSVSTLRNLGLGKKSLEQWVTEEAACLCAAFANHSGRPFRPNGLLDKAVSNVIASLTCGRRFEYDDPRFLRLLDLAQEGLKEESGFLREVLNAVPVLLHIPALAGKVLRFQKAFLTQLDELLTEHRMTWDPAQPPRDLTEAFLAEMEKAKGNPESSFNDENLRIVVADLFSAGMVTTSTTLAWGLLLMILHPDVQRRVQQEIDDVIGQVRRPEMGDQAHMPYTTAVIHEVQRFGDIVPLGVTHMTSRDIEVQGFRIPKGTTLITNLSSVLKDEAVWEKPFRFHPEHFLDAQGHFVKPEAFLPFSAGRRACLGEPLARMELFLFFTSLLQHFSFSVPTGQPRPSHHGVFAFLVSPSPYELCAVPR
Procedure, shortened: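 Luminescence (RLU), read 20 min after detection reagent, indicated CYP2D6 conversion of proluciferin to luciferin during a 1 h NADPH-dependent reaction at room temperature.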

[13] = molecular target: Cytochrome P450 2C19 (Homo sapiens) (UniProt P33261); test: Cytochrome P450 Family 2 Subfamily C Member 19 (CYP2C19) small molecule antagonists: luciferase reporter qHTS assay (AID 1671197); note: nearly all actives have a fitted effect of over 65% in size; note: potency is the fitted concentration of half-maximal effect
Chain of Cytochrome P450 2C19 (Homo sapiens) (P33261 whole entry, looked up): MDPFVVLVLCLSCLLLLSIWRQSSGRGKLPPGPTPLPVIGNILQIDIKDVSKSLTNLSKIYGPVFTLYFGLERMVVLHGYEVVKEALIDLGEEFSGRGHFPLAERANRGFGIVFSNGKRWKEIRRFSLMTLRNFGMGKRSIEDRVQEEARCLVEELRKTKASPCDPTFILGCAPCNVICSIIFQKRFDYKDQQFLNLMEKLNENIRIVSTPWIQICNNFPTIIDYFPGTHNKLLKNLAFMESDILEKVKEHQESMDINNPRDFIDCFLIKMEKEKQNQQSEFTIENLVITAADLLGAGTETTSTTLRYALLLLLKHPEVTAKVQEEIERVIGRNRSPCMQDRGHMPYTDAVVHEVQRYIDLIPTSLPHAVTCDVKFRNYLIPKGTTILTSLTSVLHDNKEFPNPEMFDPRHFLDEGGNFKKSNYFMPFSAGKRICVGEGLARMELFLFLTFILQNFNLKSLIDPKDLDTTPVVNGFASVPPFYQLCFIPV
Procedure, shortened: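 Light output is proportional to CYP2C19 activity: proluciferin substrate is converted to luciferin, then detected by a luciferin detection reagent that also stops the 1 h, 37C NADPH-driven reaction. Ketoconazole serves as positive control.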

[14] = molecular target: Cytochrome P450 2C9 (Homo sapiens) (UniProt P11712); test: Cytochrome P450 Family 2 Subfamily C Member 9 (CYP2C9) small molecule antagonists: luciferase reporter qHTS assay (AID 1671198); note: nearly all actives have a fitted effect of over 50% in size; note: potency is the fitted concentration of half-maximal effect
Chain of Cytochrome P450 2C9 (Homo sapiens) (P11712 whole entry, looked up): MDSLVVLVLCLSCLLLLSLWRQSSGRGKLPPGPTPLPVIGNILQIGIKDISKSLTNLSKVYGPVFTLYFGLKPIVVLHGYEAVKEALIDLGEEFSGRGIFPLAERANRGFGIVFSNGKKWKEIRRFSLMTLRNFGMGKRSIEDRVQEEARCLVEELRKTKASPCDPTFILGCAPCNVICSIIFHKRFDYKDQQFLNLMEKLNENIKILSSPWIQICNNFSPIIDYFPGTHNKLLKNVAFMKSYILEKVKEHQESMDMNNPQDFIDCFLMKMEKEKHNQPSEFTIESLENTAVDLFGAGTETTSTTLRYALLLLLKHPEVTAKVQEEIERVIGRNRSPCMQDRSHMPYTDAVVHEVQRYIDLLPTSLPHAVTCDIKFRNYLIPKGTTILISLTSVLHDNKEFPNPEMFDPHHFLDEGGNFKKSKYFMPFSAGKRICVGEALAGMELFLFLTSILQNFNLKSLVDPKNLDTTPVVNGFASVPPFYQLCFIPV
Procedure, shortened: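 P450-Glo proluciferin substrate with CYP2C9 enzyme; 10 min RT preincubation, then NADPH regeneration 1 h at 37C; luciferin detection reagent 20 min RT, luminescence in relative luminescence units.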

[15] = molecular target: Voltage-gated inwardly rectifying potassium channel KCNH2 (Homo sapiens) (UniProt Q12809); test: Human Ether-a-go-go-Related Gene (hERG) channel small molecule antagonists: fluorescence cell-based qHTS assay (AID 1671200); note: nearly all actives have a fitted effect of over 50% in size; note: potency is the fitted concentration of half-maximal effect
Chain of Voltage-gated inwardly rectifying potassium channel KCNH2 (Homo sapiens) (Q12809 whole entry, looked up): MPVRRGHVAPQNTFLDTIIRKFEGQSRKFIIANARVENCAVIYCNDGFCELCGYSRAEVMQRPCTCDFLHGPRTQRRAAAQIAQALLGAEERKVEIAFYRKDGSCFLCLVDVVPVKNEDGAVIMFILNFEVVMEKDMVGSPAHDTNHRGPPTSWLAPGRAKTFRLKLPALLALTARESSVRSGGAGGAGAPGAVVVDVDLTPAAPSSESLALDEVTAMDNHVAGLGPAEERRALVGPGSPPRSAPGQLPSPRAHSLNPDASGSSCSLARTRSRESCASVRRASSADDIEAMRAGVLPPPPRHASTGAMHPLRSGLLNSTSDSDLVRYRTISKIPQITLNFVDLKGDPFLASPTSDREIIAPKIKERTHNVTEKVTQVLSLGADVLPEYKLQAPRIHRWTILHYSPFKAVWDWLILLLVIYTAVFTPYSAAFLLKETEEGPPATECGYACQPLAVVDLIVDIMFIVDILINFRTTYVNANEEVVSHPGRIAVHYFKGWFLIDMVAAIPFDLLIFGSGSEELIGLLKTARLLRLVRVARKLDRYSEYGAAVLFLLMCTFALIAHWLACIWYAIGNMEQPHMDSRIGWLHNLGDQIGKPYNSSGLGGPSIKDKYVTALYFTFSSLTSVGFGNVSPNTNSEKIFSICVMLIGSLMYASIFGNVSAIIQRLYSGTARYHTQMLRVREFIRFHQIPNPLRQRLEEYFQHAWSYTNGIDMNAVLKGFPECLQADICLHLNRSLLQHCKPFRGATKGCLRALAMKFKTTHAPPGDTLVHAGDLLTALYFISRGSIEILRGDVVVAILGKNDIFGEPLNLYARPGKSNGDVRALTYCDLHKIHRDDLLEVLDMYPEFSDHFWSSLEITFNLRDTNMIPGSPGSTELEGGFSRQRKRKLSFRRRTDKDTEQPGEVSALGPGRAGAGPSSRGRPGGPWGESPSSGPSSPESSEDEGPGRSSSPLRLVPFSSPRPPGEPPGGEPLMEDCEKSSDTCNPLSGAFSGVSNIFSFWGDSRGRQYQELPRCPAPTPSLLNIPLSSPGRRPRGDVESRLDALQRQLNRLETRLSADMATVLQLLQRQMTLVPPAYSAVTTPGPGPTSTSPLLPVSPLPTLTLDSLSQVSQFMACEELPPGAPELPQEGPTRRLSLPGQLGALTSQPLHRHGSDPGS
Procedure, shortened: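 Thallium flux as potassium surrogate: FluxOR II dye loaded 1 h at room temperature into hERG-expressing U2OS cells, then stimulus buffer added after 10 min. Kinetic 480 nm excitation/540 nm emission read, 2 min.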

[16] = qHTS assay to identify small molecule antagonists of the TGF-beta/Smad signaling pathway - cell viability counter screen (AID 1346824); note: nearly all actives have a fitted effect of over 50% in size; note: potency is the fitted concentration of half-maximal effect
Procedure, shortened: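 SBE-bla HEK 293T cells, incubated overnight, then compound plus 0.25 ng/mL TGF-beta1 (stock added) for 5 hr at 37 C. Viability was read in the same wells by CellTiter-Glo luminescence after 30 min at room temperature.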

[17] = molecular target: Cytochrome P450 1A2 (Homo sapiens) (UniProt P05177); test: Cytochrome P450 Family 1 Subfamily A Member 2 (CYP1A2) small molecule antagonists: luciferase reporter qHTS assay (AID 1671199); note: nearly all actives have a fitted effect of over 50% in size; note: potency is the fitted concentration of half-maximal effect
Chain of Cytochrome P450 1A2 (Homo sapiens) (P05177 whole entry, looked up): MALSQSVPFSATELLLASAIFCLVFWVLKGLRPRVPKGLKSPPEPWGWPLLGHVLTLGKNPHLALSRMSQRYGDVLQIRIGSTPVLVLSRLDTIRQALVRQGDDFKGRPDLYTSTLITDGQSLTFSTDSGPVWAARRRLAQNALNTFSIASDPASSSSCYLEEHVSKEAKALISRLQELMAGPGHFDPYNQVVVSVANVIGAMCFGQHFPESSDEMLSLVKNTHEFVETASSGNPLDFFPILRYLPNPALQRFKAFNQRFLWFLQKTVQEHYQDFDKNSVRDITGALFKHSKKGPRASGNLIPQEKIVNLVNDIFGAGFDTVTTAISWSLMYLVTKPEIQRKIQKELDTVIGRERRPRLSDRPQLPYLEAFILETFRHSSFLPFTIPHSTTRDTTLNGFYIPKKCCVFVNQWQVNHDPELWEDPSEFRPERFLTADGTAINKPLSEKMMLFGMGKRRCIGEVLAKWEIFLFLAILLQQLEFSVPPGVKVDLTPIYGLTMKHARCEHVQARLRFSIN
Procedure, shortened: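 CYP1A2 turnover of a luminogenic substrate was quantified after 1 h with NADPH regeneration at room temperature. Furafylline served as positive control.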

[18] = molecular target: Nuclear receptor subfamily 1 group I member 2 (Rattus norvegicus) (UniProt Q9R1A7); test: Rat pregnane X receptor (rPXR) activation by small molecules, qHTS assay (AID 1346983); details: rPXR luciferase reporter cells, One-Glo luminescence, 24 h; max activation: active compounds read high; note: nearly all actives have a fitted effect of over 20% in size; note: potency is the fitted concentration of half-maximal effect
Chain of Nuclear receptor subfamily 1 group I member 2 (Rattus norvegicus) (Q9R1A7 whole entry, looked up): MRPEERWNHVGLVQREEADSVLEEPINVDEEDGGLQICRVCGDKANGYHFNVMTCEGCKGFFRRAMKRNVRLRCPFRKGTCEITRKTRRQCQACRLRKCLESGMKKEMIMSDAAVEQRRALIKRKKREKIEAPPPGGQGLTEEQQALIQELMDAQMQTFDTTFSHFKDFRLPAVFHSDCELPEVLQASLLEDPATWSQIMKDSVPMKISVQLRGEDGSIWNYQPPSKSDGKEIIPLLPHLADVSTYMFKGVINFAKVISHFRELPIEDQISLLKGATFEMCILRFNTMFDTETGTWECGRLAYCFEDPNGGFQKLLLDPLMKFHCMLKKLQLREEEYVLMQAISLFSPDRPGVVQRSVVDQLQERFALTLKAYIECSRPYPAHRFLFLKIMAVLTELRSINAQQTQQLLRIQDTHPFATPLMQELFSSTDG
Procedure, shortened: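 Cell-based rPXR activation assay: rPXR cells, 2,000 per well, rested 5hr at 37 C, then exposed to compounds in DMSO for 24 hr at 37 C. Luciferase activity read by One-Glo luminescence after 30 min at room temperature.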

[19] = molecular target: Nuclear receptor subfamily 1 group I member 2 (Homo sapiens) (UniProt O75469); test: CYP3A4 induction through human pregnane X receptor (PXR) by small molecules, qHTS assay (AID 1346984); note: % is set by controls: 0 for no effect and ±100 for the full control effect; nearly all actives have a fitted effect of over 40% in size
Procedure, shortened: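 qHTS, concentration-response format: HepG2 DPX-2 line, PXR/CYP3A4-luc. Exposure 24 h, 37C. Substrate Luciferin-IPA 3uM final, 3 h. Detection One-Glo, 30 min RT.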

[20] = molecular target: Nuclear receptor subfamily 1 group I member 2 (Homo sapiens) (UniProt O75469); test: Human pregnane X receptor (PXR) activation by small molecules, qHTS assay (AID 1346985); note: potency is the fitted concentration of half-maximal effect; nearly all actives have a fitted effect of over 40% in size
Procedure, shortened: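 DPX-2 cells (HepG2 co-transfected with a PXR response element and a CYP3A4-promoter luciferase construct) were seeded at 2,000 per well, rested 5 hr at 37C, then exposed to DMSO-dissolved compounds for 24 hr. Activation was read as luciferase luminescence.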

Cc1ccc(C=O)cc1
inactive: Potency [1] | Potency [2] | outcome [3] | Potency [4] | Potency [5] | Potency [6] | Potency [7] | Potency [8] | Potency [9] | Potency [10] | Potency [11] | Potency [12] | Potency [13] | Potency [14] | Potency [15]

CC(=O)CC(N)=O
inactive: Potency [16] | Potency [2] | outcome [3] | Potency [4] | Potency [6] | Potency [7] | Potency [8] | Potency [9] | Potency [10] | Potency [11] | Potency [12] | Potency [13] | Potency [17] | Potency [15]

O[Si](c1ccccc1)(c1ccccc1)c1ccccc1
active: Potency [8] 30.6 µM | Potency [11] 27.3 µM | Potency [13] 0.502 µM
inactive: Potency [16] | Potency [2] | outcome [3] | Potency [6] | Potency [7] | Potency [9] | Potency [12]

CC(=O)Nc1ccc(N=Nc2cc(C)ccc2O)cc1
active: Potency [8] 68.6 µM | Potency [10] 61.1 µM | Potency [11] 9.69 µM | Potency [13] 56.4 µM | Potency [14] 35.6 µM | Potency [17] 31.7 µM
inactive: Potency [16] | Potency [2] | outcome [3] | Potency [7] | Potency [9] | Potency [15]

Cc1c(Cl)c(=O)oc2cc(O)ccc12
inactive: Potency [16] | Potency [2] | Potency [4] | Potency [7] | Potency [9] | Potency [14] | Potency [15]

C=C1C(CCl)(CCl)C2(Cl)C(Cl)C(Cl)C1(Cl)C2(Cl)Cl (configuration not stated)
inactive: Potency [16] | outcome [3] | Potency [4] | Potency [19]
active: Potency [2] 54.3 µM | Potency [8] 53.8 µM | Potency [9] 48 µM | Potency [11] 8.53 µM | Potency [18] 11.2 µM | Potency [20] 15.8 µM | Potency [12] 44.3 µM | Potency [13] 1.76 µM | Potency [14] 15.7 µM | Potency [15] 43.1 µM

Cc1cc(F)ccc1-c1cc(N2CC[C@@H](O)[C@H]2CO)ncc1N(C)C(=O)C(C)(C)c1cc(C(F)(F)F)cc(C(F)(F)F)c1
active: Potency [6] 38 µM | Potency [7] 38 µM | Potency [8] 24 µM | Potency [9] 38 µM | Potency [10] 38 µM | Potency [11] 17 µM | Potency [13] 27.8 µM | Potency [14] 22.1 µM
inactive: Potency [16] | Potency [2] | Potency [4] | Potency [15]

NCc1cccc(C2CCN(C(=O)c3ccc(C#Cc4ccccc4F)o3)CC2)c1
inactive: outcome [3] | Potency [4] | Potency [5] | Potency [11]
active: Potency [1] 61.1 µM | Potency [13] 2 µM | Potency [14] 0.071 µM | Potency [15] 11 µM

CCC(C)(C)c1ccc(CC(C)CN2C[C@@H](C)O[C@@H](C)C2)cc1 (some centres not stated)
inactive: Potency [16] | Potency [2] | outcome [3] | Potency [4] | Potency [5] | Potency [7] | Potency [9] | Potency [10] | Potency [11] | max activation [18] -0.729% | Potency [19]
active: Potency [12] 6.92 µM | Potency [13] 11 µM | Potency [15] 9.52 µM

Cc1ncc(C[n+]2csc(CCO)c2C)c(N)n1
inactive: max activation [18] -0.76%

CCCCCCCCCCCCCCCC[n+]1ccccc1
inactive: max activation [18] -15.5%

Nc1ccc(F)c([N+](=O)[O-])c1
active: Potency [13] 89.4 µM
inactive: Potency [16] | outcome [3] | Potency [4] | Potency [5] | Potency [6] | Potency [7] | Potency [8] | Potency [9] | Potency [10] | Potency [11] | Potency [15]

c1ccc(-c2ccccc2-c2ccccc2)cc1
active: Potency [11] 61.1 µM | Potency [13] 20 µM
inactive: Potency [16] | outcome [3] | Potency [4] | Potency [5] | Potency [7] | Potency [10] | Potency [12]

O=C1C=CC(=O)N1c1cccc(N2C(=O)C=CC2=O)c1
inactive: outcome [3] | Potency [5] | Potency [7] | Potency [9] | Potency [11]
active: Potency [16] 54.9 µM | Potency [6] 61.1 µM | Potency [8] 5.45 µM | Potency [10] 61.1 µM | Potency [12] 71 µM | Potency [13] 7.1 µM | Potency [14] 6.33 µM

CCCC(=O)c1cc(O)c(O)cc1O
active: Potency [6] 44.7 µM | Potency [8] 51.4 µM | Potency [10] 40.9 µM | Potency [12] 51.7 µM | Potency [13] 20 µM | Potency [14] 26.7 µM
inactive: Potency [16] | Potency [4] | Potency [5] | Potency [7] | Potency [9] | Potency [15]

CN1CCN(c2ccccc2/C=C2\SCCN(c3ccc(Cl)c(Cl)c3)C2=O)CC1
active: Potency [6] 27.3 µM | Potency [7] 61.1 µM | Potency [8] 61.1 µM | Potency [10] 61.1 µM | Potency [12] 7.1 µM | Potency [13] 5.03 µM | Potency [14] 10 µM | Potency [15] 2.19 µM

COc1ccc(OC)c(N=Nc2c(O)ccc3ccccc23)c1
active: Potency [2] 43.6 µM | Potency [8] 21.7 µM | Potency [10] 27.3 µM | Potency [11] 9.69 µM | Potency [13] 10 µM | Potency [17] 0.894 µM
inactive: outcome [3] | Potency [4] | Potency [5] | Potency [7] | Potency [9] | Potency [15]

S=C1NC=NC2N=CNC12 (configuration not stated)
active: Potency [16] 3.47 µM | Potency [11] 21.7 µM | Potency [13] 25.2 µM | Potency [17] 71 µM
inactive: outcome [3] | Potency [4] | Potency [5] | Potency [6] | Potency [7] | Potency [9] | Potency [10] | Potency [15]

CC1(C)S[C@@H]2[C@H](NC(=O)[C@H](N)c3ccc(O)cc3)C(=O)N2[C@H]1C(=O)O
inactive: max activation [18] -0.49%

CCCCCCCCCCCCCCCCCC(=O)O
inactive: max activation [18] -4.34%
